Test results from PubChem BioAssay (Tox21).
Records with an inconclusive call do not appear. Active and inactive are the calls of the source. Calls follow the shape of the dose curve; as a rule, active = well fitted inhibition curve with a large enough effect in the signal ratio in the repeat runs (not every such curve was filed as active); inconclusive = weak or mixed curves, or effect the other way; inactive = no such curve, though single readings can be large or run the other way; the % refers to the signal ratio.

target: Vitamin D3 receptor (Homo sapiens) (UniProt P11473); assay: qHTS assay to identify small molecule antagonists of the vitamin D receptor (VDR) signaling pathway (AID 743223); conditions: VDR-UAS-bla HEK293T, beta-lactamase FRET ratio, 16 h; series mostly up to 61 µM
How it was run: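 Antagonist mode uses 1alpha,25-dihydroxyvitamin D3 at 3 nM final as stimulus. VDR-bla cells receive compounds in DMSO, incubate 16 h at 37C, then a beta-lactamase FRET substrate for 2 h at room temperature before fluorescence measurement.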

Sequence of Vitamin D3 receptor (Homo sapiens) (P11473 whole entry, looked up): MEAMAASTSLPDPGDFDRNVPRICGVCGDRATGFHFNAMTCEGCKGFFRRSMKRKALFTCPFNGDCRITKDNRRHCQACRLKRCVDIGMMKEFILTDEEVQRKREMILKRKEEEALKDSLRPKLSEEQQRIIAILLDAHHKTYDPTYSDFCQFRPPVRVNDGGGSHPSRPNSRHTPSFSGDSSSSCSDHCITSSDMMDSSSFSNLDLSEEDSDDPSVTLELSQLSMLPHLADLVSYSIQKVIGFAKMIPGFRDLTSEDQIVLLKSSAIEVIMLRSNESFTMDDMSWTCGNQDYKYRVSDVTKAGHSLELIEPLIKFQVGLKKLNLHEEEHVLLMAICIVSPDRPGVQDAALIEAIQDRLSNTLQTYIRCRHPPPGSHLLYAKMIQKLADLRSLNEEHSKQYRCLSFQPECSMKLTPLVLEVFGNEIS

Q: For `CCN(CC)c1ccccc1`, which outcome is on record?
A: inactive

Q: How did the outcome turn out when `CC(C)OC(=O)Nc1ccccc1` was run?
A: inactive

Q: `CC(=O)C=C(C)C` was tested. Which outcome did it give?
A: inactive

Q: Which outcome does the source give for `CCC(C)(CC)c1cc(NC(=O)c2c(OC)cccc2OC)on1` here?
A: inactive

Q: With `[O-][Cl+2]([O-])O` as the molecule, how does the outcome read?
A: inactive

Q: Which outcome does the source give for `CC(Oc1ccc(Cl)cc1Cl)C(=O)O` (stereo unspecified) here?
A: inactive

Q: `CON(C)C(=O)Nc1ccc(Cl)c(Cl)c1` was tested. Which outcome did it give?
A: inactive

Q: With `Clc1cccc(Cl)c1Cl` as the molecule, how does the outcome read?
A: inactive

Q: How did the outcome turn out when `CC(NC(C)(C)C)C(=O)c1cccc(Cl)c1` (stereo unspecified) was run?
A: inactive

Q: For `Nc1ccccc1C(=O)O`, which outcome is on record?
A: inactive

Q: Which outcome does the source give for `CN1C(=O)CN=C(c2ccccc2)c2cc(Cl)ccc21` here?
A: inactive

Q: Which outcome does the source give for `c1ccc(OP(Oc2ccccc2)Oc2ccccc2)cc1` here?
A: inactive

Q: Which outcome does the source give for `Oc1ccccc1Cl` here?
A: inactive

Q: How did the outcome turn out when `NCC(O)c1ccc(O)cc1` (stereo unspecified) was run?
A: inactive

Q: With `Cc1cc(-c2cc(C)c(N)c(C)c2)cc(C)c1N` as the molecule, how does the outcome read?
A: inactive

Q: For `Cc1ccc(N)cc1Cl`, which outcome is on record?
A: inactive

Q: `COC(=O)c1ccccc1C(=O)OC` was tested. Which outcome did it give?
A: inactive

Q: `O=c1ccc(=O)[nH][nH]1` was tested. Which outcome did it give?
A: inactive

Q: For `C#CCN(C)[C@H](C)Cc1ccccc1`, which outcome is on record?
A: inactive

Q: Which outcome does the source give for `O=C(NC(=O)c1c(F)cccc1F)Nc1cc(Cl)c(OC(F)(F)C(F)C(F)(F)F)cc1Cl` (stereo unspecified) here?
A: inactive

Q: Which outcome does the source give for `CN(C)N=O` here?
A: inactive

Q: How did the outcome turn out when `CCCCOC(=O)c1ccccc1C(=O)OCCCC` was run?
A: inactive

Q: How did the outcome turn out when `CCCCCOC(=O)c1ccccc1C(=O)OCCCCC` was run?
A: inactive

Q: Which outcome does the source give for `[N-]=[N+]=[N-]` here?
A: inactive

Q: How did the outcome turn out when `CCc1cccc(C)c1N(C(=O)CCl)C(C)COC` (stereo unspecified) was run?
A: inactive

Q: With `C1CN2CCN1CC2` as the molecule, how does the outcome read?
A: inactive
